From PubChem BioAssay

assay: probe aNOTCH2 binding on compound microarray – biochemical, small-molecule microarray, 635/667 nm fluorescence, primary screen (AID 1121); conditions: higher = more signal;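 also: score merges feature fluorescence read at 667 nm with its signal to noise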

Q: With `CC1CC/C=C\[C@H]2OC34C=CCN(C(C)(C)C)C(=O)[C@H]3N(CCCCCCO)C(=O)[C@@H]4C2C(=O)O1` (stereo not given in full) as the molecule, how does the composite z-score read?
A: The composite z-score was -0.114.

Q: Which composite z-score does the source give for `C[C@@]1([C@@H](NC(=O)c2ccccc2)c2ccc(-c3ccccc3)cc2)C[C@H]1C1CCCCC1` here?
A: Its composite z-score is 0.378.

Q: For `COCCCNC(=O)[C@@]1(Cc2ccccc2N=[N+]=[N-])N=C(c2ccc(OCCCO)cc2)O[C@H]1c1ccccc1N=[N+]=[N-]`, which composite z-score is on record?
A: The composite z-score was 0.149.

Q: For `CCN(CC)c1ccc(N2CC=CC34O[C@@H]5/C=C\CCCOC(=O)C5[C@H]3C(=O)N(CCO)[C@@H]4C2=O)cc1` (stereo not given in full), which composite z-score is on record?
A: Its composite z-score is -0.14.

Q: For `CC(C)(C)OC(=O)CC[C@]12N=C(c3ccc(OCCCO)cc3)O[C@H]1c1ccccc1N(CCS(=O)(=O)c1ccccc1)C2=O`, which composite z-score is on record?
A: The composite z-score was -0.0241.

Q: With `CN1C(=O)C2C=CC(C(O)c3cccs3)N(Nc3ccccc3)C2C1=O` (stereo not given) as the molecule, how does the composite z-score read?
A: Its composite z-score is -0.0856.

Q: Which composite z-score does the source give for `O=C1O[C@H](c2ccccc2)[C@H](c2ccccc2)N2[C@H]1[C@@H](C(=O)O)[C@]1(C(=O)Nc3ccc(C#CC4=CCCCC4)cc31)[C@H]2c1ccccc1OCCO` here?
A: The composite z-score was 0.0062.

Q: For `COc1cc(OC)c(C(O)C2C=CC3C(=O)NC(=O)C3N2Nc2ccc(Cl)cc2Cl)cc1Br` (stereo not given), which composite z-score is on record?
A: Its composite z-score is 0.321.

Q: With `C=CC[C@]1(C(=O)NCCCOC)N=C(c2ccc(OCCCO)cc2)O[C@H]1c1ccccc1N=[N+]=[N-]` as the molecule, how does the composite z-score read?
A: The composite z-score was 0.0494.

Q: With `Cc1ccc(S[C@]2(C(=O)NCCN3CCOCC3)CC(=O)N(Cc3ccccc3Cl)[C@@H]2c2ccc(CO)cc2)cc1` as the molecule, how does the composite z-score read?
A: The composite z-score was -0.133.

Q: Which composite z-score does the source give for `Cc1ccc(S[C@]2(C(=O)NCC(C)C)CC(=O)N(Cc3cc(C(F)(F)F)cc(C(F)(F)F)c3)[C@@H]2c2ccc(CO)cc2I)cc1` here?
A: Its composite z-score is -0.0415.

Q: Which composite z-score does the source give for `CC(C)[C@@H](CO)NC(=O)[C@H]1[C@@H](c2ccccc2)N(c2ccccc2)O[C@@H]1C` here?
A: Its composite z-score is -0.162.

Q: For `C=CCOC(=O)[C@@H]1[C@H]2C(=O)O[C@H](c3ccccc3)[C@H](c3ccccc3)N2[C@H](c2ccc(OCCOC(=O)[C@@H]3C[C@@H]4C(=O)N[C@@H](CCCCN(C)C)C(=O)N4[C@@H]3c3ccc(O)cc3)cc2)[C@@]12C(=O)Nc1ccc(I)cc12`, which composite z-score is on record?
A: Its composite z-score is -0.177.

Q: For `COCCOC(=O)N1C(=O)[C@@]2(c3cc(C#CC4=CCCCC4)ccc31)[C@H](C(=O)Nc1nc3ccccc3s1)[C@H]1C(=O)O[C@H](c3ccccc3)[C@H](c3ccccc3)N1[C@@H]2c1ccccc1OCCO`, which composite z-score is on record?
A: The composite z-score was 0.248.

Q: Which composite z-score does the source give for `CC(C)N1C(=O)[C@@]2(Cc3ccccc31)c1ccccc1C(=O)N(C1CCCCC1)[C@H]2c1ccc(CO)cc1` here?
A: Its composite z-score is -0.174.

Q: For `O=C1O[C@H](c2ccccc2)[C@H](c2ccccc2)N2[C@H]1[C@@H](C(=O)O)[C@]1(C(=O)Nc3ccc(C#CCCO)cc31)[C@H]2c1ccc(O)cc1`, which composite z-score is on record?
A: The composite z-score was -0.0467.

Q: With `C=CC[C@@]1(C(=O)NCc2ccccc2)N=C(c2ccc(OCCCO)cc2)O[C@@H]1c1ccccc1N=[N+]=[N-]` as the molecule, how does the composite z-score read?
A: The composite z-score was 0.0186.

Q: Which composite z-score does the source give for `COc1ccc(CCN2C(=O)[C@@]3(c4ccc([N+](=O)[O-])cc4)CC(=O)N(C4CCCCC4)[C@@H]3c3ccc(CO)cc32)cc1` here?
A: Its composite z-score is -0.101.

Q: Which composite z-score does the source give for `C=CCOC(=O)[C@@H]1[C@H]2C(=O)O[C@H](c3ccccc3)[C@H](c3ccccc3)N2[C@H](c2ccc(OCCOC(=O)[C@@H]3C[C@@H]4C(=O)N[C@@H](CCCC[N+](C)(C)C)C(=O)N4[C@@H]3c3cccc(OCCO)c3)cc2)[C@@]12C(=O)Nc1ccc(I)cc12` here?
A: Its composite z-score is -0.0666.

Q: With `O=C1[C@H]2C=C(Br)[C@H](C[C@@H]2OCCCCO)[C@@]12CO2` as the molecule, how does the composite z-score read?
A: The composite z-score was -0.162.

Q: Which composite z-score does the source give for `O=C(NCc1ccccc1)[C@@]1(Cc2ccccc2)N=C(c2ccc(OCCCO)cc2)O[C@H]1c1ccccc1` here?
A: Its composite z-score is 0.349.

Q: With `CCc1oc(CC[C@@H](CO)NC(=O)NCCn2cc(C3(O)CCCCC3)nn2)c(C(=O)OC)c1C(=O)OC` as the molecule, how does the composite z-score read?
A: The composite z-score was -0.0813.

Q: With `C=C(/C(=C/C[C@@H](OC(C)=O)c1ccc(OCCO)cc1)c1cnc2ccccc2c1)C(C)C` as the molecule, how does the composite z-score read?
A: The composite z-score was -0.17.

Q: Which composite z-score does the source give for `COC(=O)[C@@]1(Cc2ccc(F)cc2)[C@H]2c3cc(C(=O)N(C)C)n(Cc4ccc(S(C)(=O)=O)cc4)c3C[C@H]2CN1C(=O)c1ccccc1` here?
A: The composite z-score was 0.151.

Q: For `O=C(NCc1ccc(F)cc1)[C@H]1C[C@H]2C(=O)N[C@@H](Cc3ccccc3)C(=O)N2[C@H]1c1ccc(O)cc1`, which composite z-score is on record?
A: Its composite z-score is -0.159.

Q: With `C=CC[C@@]1(C(=O)N(C)C)N=C(c2ccc(OCCCO)cc2)O[C@@H]1c1ccccc1N=[N+]=[N-]` as the molecule, how does the composite z-score read?
A: The composite z-score was 0.209.

Q: Which composite z-score does the source give for `C=C(COC)/C(=C/C[C@@H](OC(C)=O)c1ccc(OCCO)cc1)c1cc(C(=O)OC)ccc1OC` here?
A: The composite z-score was -0.118.

Q: With `Cc1ccc(C(C)CC(O)C2C=CC3C(=O)N(C)C(=O)C3N2NC(=O)OC(C)(C)C)o1` (stereo not given) as the molecule, how does the composite z-score read?
A: Its composite z-score is -0.0925.

Q: Which composite z-score does the source give for `CC(C)C[C@@H]1NC(=O)[C@H]2C[C@@H](C(=O)NCCCCCCN(C)C)[C@@H](c3ccc(O)cc3)N2C1=O` here?
A: The composite z-score was -0.112.

Q: Which composite z-score does the source give for `CN(C)CCCCCCNC(=O)[C@@H]1C[C@@H]2C(=O)N[C@@H](CCCCN)C(=O)N2[C@@H]1c1cccc(OCCO)c1` here?
A: Its composite z-score is 0.72.

Q: With `[N-]=[N+]=NCc1ccccc1[C@H]1OC(c2ccc(OCCCO)cc2)=N[C@@]1(Cc1ccccc1)C(=O)NCc1ccccc1` as the molecule, how does the composite z-score read?
A: Its composite z-score is -0.283.

Q: With `CCOC(=O)C[C@H]1[C@H](OC(=O)c2cc3ccccc3oc2=O)[C@@H](NC(=O)C2CCCCC2)c2cc(OCCCO)ccc2N1C(=O)c1ccccc1` as the molecule, how does the composite z-score read?
A: The composite z-score was -0.0482.

Q: For `[N-]=[N+]=NCc1ccccc1C[C@]1(C(=O)NCC(O)CO)N=C(c2ccc(OCCCO)cc2)O[C@H]1c1ccccc1` (stereo not given in full), which composite z-score is on record?
A: The composite z-score was -0.0596.

Q: With `CO[C@H]1O[C@H](CO)[C@@H](OC(=O)Nc2ccc(Br)cc2)[C@H](OC(=O)c2cc3ccccc3[nH]2)[C@H]1OC(=O)c1cc2ccccc2[nH]1` as the molecule, how does the composite z-score read?
A: Its composite z-score is -0.101.

Q: With `CC(CO)N1C(=O)[C@@H]2C3C(=O)OCCC/C=C\[C@H]3OC23C=CCN(c2ccc4ccccc4c2)C(=O)[C@@H]13` (stereo not given in full) as the molecule, how does the composite z-score read?
A: Its composite z-score is -0.115.
